# Compounds with a hit are over-represented: about 3.5% of the library has one in this group of screens.
# MITF primary = human MITF inhibition, primary screen; inhibition, % at 2.6 µM; AlphaScreen MITF homodimerization, bead proximity signal; O75030; AID 1259374; 0.91% of 650,000 active; in the data active = inhibition above about 50%
# FBW7 act = activators of human E3 ligase FBW7 | Q969H0 | AlphaScreen FBW7–phospho-cyclin E peptide binding, activator screen | normalized activity (activation), % at 26.1 µM | 0.13% of 650,000 active | AID 1259310; in the data active = normalized activity above about 1.9%;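 note: purified mutant Fbw7 with reduced substrate affinity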
# TEAD-YAP block = TEAD-YAP interaction inhibition; HEK-TIYL cells, TEAD-Gal4/YAP UAS-luciferase luminescence; inhibition, % at 9.12 µM; 1.4% of 640,000 active; in the data active = inhibition above about 32%
# GPR151 activ = human GPR151 activation | PathHunter beta-arrestin GPR151 cells, luminescence | activation, % at 11.2 µM | 1% of 650,000 active | Q8TDV0; in the data active = activation above about 4.9%
# Target sequence (Q8TDV0 whole entry, looked up): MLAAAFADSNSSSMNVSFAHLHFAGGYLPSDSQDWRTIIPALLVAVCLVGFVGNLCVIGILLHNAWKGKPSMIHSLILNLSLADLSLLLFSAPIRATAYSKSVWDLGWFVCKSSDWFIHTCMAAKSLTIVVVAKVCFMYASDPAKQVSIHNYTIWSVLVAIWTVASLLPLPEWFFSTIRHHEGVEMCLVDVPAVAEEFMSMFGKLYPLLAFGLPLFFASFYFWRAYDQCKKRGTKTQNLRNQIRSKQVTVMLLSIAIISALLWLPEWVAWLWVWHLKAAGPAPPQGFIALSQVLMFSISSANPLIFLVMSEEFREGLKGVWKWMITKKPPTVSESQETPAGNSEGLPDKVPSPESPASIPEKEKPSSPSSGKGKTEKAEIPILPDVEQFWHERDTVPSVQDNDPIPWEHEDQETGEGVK
# MITF confirm = human MITF inhibition, confirmation; 16% of 4,700 active; shares compounds with MITF primary; AlphaScreen MITF homodimerization, biotin/His-MITF beads; AID 1259372; inhibition, % at 2.6 µM;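 active = inhibition above a cutoff derived from the DMSO control wells, cut at about 28% in these data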;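 note: inhibitors lower the bead chemiluminescence by keeping MITF from dimerizing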
# AS interf DR = AlphaScreen optical interference, dose response counter-screen. shares compounds with MITF primary. AlphaScreen optical interference counterscreen, cell-free. IC50, µM. 6% of 480 active. AID 1259373; call rule not given here
# AS interf ctr = counter-screen: compounds optically interfering with AlphaScreen | shares compounds with MITF primary | LysRS AlphaScreen counterscreen, signal interference, triplicate | inhibition, % at 2.6 µM | 7.6% of 4,700 active | AID 1259376;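 active = inhibition above a cutoff derived from the DMSO control wells, cut at about 30% in these data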
# Hits are given with their value; n = inactive; x = not tested or not shown.
SMILES,MITF primary,FBW7 act,TEAD-YAP block,GPR151 activ,MITF confirm,AS interf ctr,others
CC1Cc2ccccc2N1C(=O)CN1CCCN(CC(=O)N2c3ccccc3CC2C)CC1 (configuration not stated),62,n,n,n,n,n,
CC1(NCC(O)COc2ccccc2)CCS(=O)(=O)C1 (configuration not stated),65,n,n,n,n,n,
CC1(C)C(=O)NCCN1C(=O)CN1C(=O)N2CCN=C2c2ccccc21,n,n,n,n,x,x,
COc1ccccc1-n1c(SCC(=O)Nc2nc(C)cs2)nnc1-c1ccccn1,n,n,n,n,x,x,
COc1ccc(CC(=O)Nc2ccccc2C(F)(F)F)cc1,n,n,n,n,x,x,
COc1cccc(C2=C(C(C)=O)Sc3nnc(-c4ccc(C)cc4)n3N2C(C)=O)c1,n,n,n,n,x,x,
COc1ccc(-c2cc(C(F)(F)F)n3nc(C(=O)Nc4cccc(C)c4)cc3n2)cc1OC,n,n,n,n,x,x,
C=CCNCCOCCOc1ccc(C(C)C)c(C)c1,52,n,n,n,n,n,
COc1ccc(CN2CCN(Cc3ccc(OC)cc3OC)CC2)cc1,64.9,n,n,n,n,n,
O=C(Cn1ncn2cccc2c1=O)N1CCc2ccccc2C1,66.4,n,n,n,67.0,n,AS interf DR=n
COc1cccc(Cn2ccn(Cc3ccccc3)c(=O)c2=O)c1,n,n,n,n,x,x,
O=C(CSc1nc(N2CCCCC2)nc2ccccc12)Nc1ccc2c(c1)OCO2,n,n,n,n,x,x,
CCC(C)NCCOCCOc1ccc(I)cc1 (configuration not stated),55,n,n,n,n,n,
CCOc1ccc(NC(=O)C(=O)NCCCN)cc1,n,n,76.3,n,x,x,
COc1cc(OC)c(OC)cc1CN1CCN(Cc2cc(OC)c(OC)cc2[N+](=O)[O-])CC1,62,n,n,n,n,n,
CS(=O)(=O)C1=NSC2=NC(=O)/C(=C\c3ccc(Br)cc3)C(=N)N21,n,n,n,n,x,x,
CCOc1cc(NC(=O)c2ccccn2)c(OCC)cc1NC(C)=O,60,n,n,n,52,76,
O=C(/C=C/c1ccc(-c2ccc(F)cc2)o1)c1ccco1,58,n,n,n,77,40,
OC(COc1ccccc1F)CN1CCN(c2cccc(Cl)c2)CC1 (configuration not stated),n,n,n,n,x,x,
Cc1cc(I)ccc1Nc1nc(NCCO)nc(N2CCCC2)n1,n,n,n,n,x,x,
COc1cccc(-c2ccc(=O)n(CC(=O)Nc3ccc(C(=O)N4CCCC4)cc3)n2)c1,n,n,n,n,x,x,
Cc1ccccc1N(C)S(=O)(=O)c1nnc(NC(=O)c2ccccc2F)s1,n,n,n,n,x,x,
Cc1cc(NC(=O)c2ccccc2)ccc1-c1cc2ccccc2oc1=O,n,n,n,n,x,x,
COc1cc(CN2CCN(c3ccccc3F)CC2)c([N+](=O)[O-])cc1OC,64,n,n,n,n,n,
Cc1cc(S(=O)(=O)N2CCN(c3ccccc3O)CC2)c(C)s1,n,n,n,n,x,x,
SMILES,MITF primary,FBW7 act,TEAD-YAP block,GPR151 activ,MITF confirm,AS interf ctr,others
CCOc1ccc(C(=O)Nc2ccccc2N2CCCC2)cc1,n,n,n,n,x,x,
O=[N+]([O-])c1ccccc1OCCOCCOc1ccccc1[N+](=O)[O-],n,n,n,n,x,x,
Cc1cccc(CC(=O)Nc2c3c(nn2-c2ccc(F)cc2)CS(=O)C3)c1 (configuration not stated),88,n,n,n,n,n,
O=C(OC1CCCC1=O)c1ccc(N2CCCC2=O)cc1 (configuration not stated),62,n,n,n,44,n,AS interf DR=n
CC(Sc1nc2ccccc2o1)C(=O)O (configuration not stated),64,n,n,n,n,n,
Cc1ccc(NS(=O)(=O)c2cccc(C(=O)NNC(=O)NC3CCCCC3)c2)c(C)c1,71,n,n,n,n,n,
COc1ccc(CN(Cc2cccnc2)C(=O)CC2NC(=O)c3ccccc32)cc1OC (configuration not stated),n,n,n,n,x,x,
COCCCNC(=O)/C(C#N)=C/c1ccc(-c2ccc(Cl)c(C(=O)O)c2)o1,58,n,n,n,46,n,AS interf DR=n
COc1ccc(C(=O)N2CCN(Cc3ccccc3Br)CC2)cc1,59,n,n,n,n,n,

# Screening data from PubChem.
